# Measured values from PubChem BioAssay (NCI).
# About 79,000 compounds went through this panel and 15% of them were active in at least one assay; those are over-represented in the sample as a whole. Values without a mark were called inactive. Calls of active or inactive are those of the source. Rule as the data show it: active = growth inhibition above about 70%; inactive = the rest.
# Tests used:
# [1] = NCI Yeast Anticancer Drug Screen. Data for the rad50 strain (AID 155);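 also: 0% = growth of vehicle-only cultures of the same strain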; settings: S. cerevisiae rad50 strain growth inhibition, stronger effect = higher value
# Summary of the method: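 Compounds were tested on a yeast strain with an engineered DNA damage repair alteration; the reported value is growth inhibition normalised to vehicle treatment.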
# [2] = NCI Yeast Anticancer Drug Screen. Data for the mec2-1 strain (AID 157); settings: S. cerevisiae mec2-1 strain, stronger effect = higher value
# Summary of the method: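 Compounds were applied to mec2-1 yeast cells. Their growth was then compared with that of vehicle-treated cultures to give growth inhibition.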
# [3] = NCI Yeast Anticancer Drug Screen. Data for the sgs1 mgt1 strain (AID 161);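 also: 0% = growth of cultures given vehicle only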; settings: S. cerevisiae sgs1 mgt1 strain, stronger effect = higher value
# Summary of the method: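 Compounds are added to genetically altered yeast, and growth is compared with cultures given vehicle alone to give percent inhibition.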
# [4] = NCI Yeast Anticancer Drug Screen. Data for the cln2 rad14 strain (AID 165);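 also: 0% = growth equal to vehicle treated cultures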; settings: S. cerevisiae cln2 rad14 strain, stronger effect = higher value
# Summary of the method: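 Strain: cln2 rad14 yeast, altered in cell cycle control and DNA damage repair. Read-out: growth inhibition vs vehicle.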
# [5] = NCI Yeast Anticancer Drug Screen. Data for the bub3 strain (AID 167); settings: S. cerevisiae bub3 mutant strain, stronger effect = higher value
# Summary of the method: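 Growth of a checkpoint-deficient yeast mutant is measured after compound exposure. Values represent inhibition relative to vehicle.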
# [6] = NCI Yeast Anticancer Drug Screen. Data for the mlh1 rad18 strain (AID 175); settings: S. cerevisiae mlh1 rad18 strain growth inhibition, stronger effect = higher value
# Summary of the method: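 A repair-deficient yeast strain is exposed to test compound, and growth is scored relative to vehicle-treated controls.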
# [7] = at 5.0 µM (retest, dose inferred, filed as 0.5)
# [8] = at 50.0 µM (retest, dose inferred, filed as 5.0)
Structure (SMILES),"growth inhibition [1, 7]","growth inhibition [1, 8]",growth inhibition ([1]; at 50.0 µM),"growth inhibition [2, 7]","growth inhibition [2, 8]",growth inhibition ([2]; at 50.0 µM),"growth inhibition [3, 7]","growth inhibition [3, 8]",growth inhibition ([3]; at 50.0 µM),"growth inhibition [4, 7]","growth inhibition [4, 8]",growth inhibition ([4]; at 50.0 µM),"growth inhibition [5, 7]","growth inhibition [5, 8]",growth inhibition ([5]; at 50.0 µM),"growth inhibition [6, 7]","growth inhibition [6, 8]",growth inhibition ([6]; at 50.0 µM)
C[As](C)SCCC(N)C(=O)NC(CCS[As](C)C)C(=O)O (configuration not stated),30%,98% (active),88.9% (active),20%,99% (active),90.8% (active),-3%,99% (active),89.8% (active),35%,98% (active),92.2% (active),2%,97% (active),90% (active),27%,99% (active),75.5% (active)
CCCCCc1cc(OC(=O)CCCN(CC)CC)c2c(c1)OC(C)(C)[C@@H]1CCC(C)=C[C@@H]21,79% (active),97% (active),87% (active),30%,98% (active),91% (active),63%,99% (active),89.7% (active),49%,98% (active),90% (active),27%,99% (active),87.8% (active),74% (active),97% (active),91.7% (active)
O=C1CN2CCCCC2CN1 (configuration not stated),-159%,-143%,-13.2%,-43%,-47%,7.9%,-59%,-56%,-2.65%,-58%,-60%,24.9%,-73%,-71%,1.8%,-137%,-114%,5.35%
O=C1C(=O)C(Br)(Br)C(Br)=C1Br,-2%,4%,88.5% (active),1%,21%,88.2% (active),-4%,5%,95% (active),-1%,-2%,90.5% (active),-4%,-1%,93.5% (active),-4%,-4%,96.8% (active)
BrP(NC1CCCCCC1)(c1ccccc1)(c1ccccc1)c1ccccc1,43%,97% (active),98.5% (active),39%,99% (active),99.3% (active),47%,98% (active),99.2% (active),12%,97% (active),98.7% (active),25%,98% (active),99% (active),65%,98% (active),99% (active)
COC12c3c(C)cc(O)c4c(=O)occ(c34)C(=O)C1C13COC(=O)c4c(O)cc(C)c(c41)C(=O)C2C3OC(C)=O (configuration not stated),45%,99% (active),91.4% (active),32%,100% (active),93% (active),69%,99% (active),92.7% (active),63%,100% (active),91.9% (active),71% (active),100% (active),91.1% (active),36%,99% (active),91.9% (active)
IC(I)=C(I)I,98% (active),93% (active),88.5% (active),100% (active),96% (active),92.2% (active),99% (active),96% (active),91.9% (active),99% (active),96% (active),90.8% (active),100% (active),95% (active),90% (active),99% (active),91% (active),90.1% (active)
C[C@]12CCC(O)CC1=CC[C@@H]1[C@@H]2CC[C@]2(C)C(=O)[C@H](n3ccnc3)C[C@@H]12 (some centres not stated),21%,54%,41.9%,12%,46%,58%,18%,62%,52.2%,29%,51%,38.2%,20%,56%,38.9%,19%,51%,75.6% (active)
O=[n+]1c2ccccc2n([O-])c2ccccc21.[Cl][Cu][Cl],90% (active),98% (active),99.1% (active),20%,99% (active),99% (active),36%,98% (active),99.2% (active),7%,97% (active),97.6% (active),-3%,98% (active),97.7% (active),57%,98% (active),99% (active)
